Drawing on PubChem BioAssay (Tox21), this text covers outcome for 40 molecules.

Structures are written as SMILES. Records with an inconclusive call do not appear. Calls of active or inactive are those of the source. The call rests on the fitted dose curve; in most records, active means well fitted inhibition curve with a large enough effect in the signal ratio in the repeat runs (not every such curve was filed as active); inconclusive means weak or mixed curves, or effect the other way; inactive means no such curve, though single readings can be large or run the other way; the % refers to the signal ratio. Residues, ends and D or L forms follow the SMILES beside them.

In this experiment the target is Glucocorticoid receptor (Homo sapiens) (UniProt P04150). Put plainly: qHTS assay to identify small molecule antagonists of the glucocorticoid receptor (GR) signaling pathway (AID 720692). Conditions: GR-bla HeLa, beta-lactamase FRET ratio, dexamethasone-stimulated, 18 h; series mostly up to 58.5 µM. An excerpt: U.S. Tox21 Program National Center for Advancing Translational Sciences [NCATS] NIH Chemical Genomics Center [NCGC] U.S. Environmental Protection Agency [EPA] National Institutes of Environmental Health Sciences [NIEHS] National Toxicology Program [NTP] U.S. Food and Drug Administration [FDA] Tox21 Assay Overview: The Glucocorticoid receptor (GR) is one of the members of the nuclear receptor family of ligand-dependent transcription factors. GR plays a critical role in carbohydrate, protein and lipid metabolisms and programmed cell death. CellSensor GR-bla HeLa cell line (Invitrogen) contains a beta-lactamase reporter gene under the control of the glucocorticoid response element stably integrated into HeLa cells, a cervical cancer cell line that expresses glucocorticoid receptor. The activation of the reporter gene under culture conditions can be detected by fluorescence intensity. This cell line has been used to screen the Tox21 10K compound library and to identify the compounds that inhibit the GR signaling.
Sequence of Glucocorticoid receptor (Homo sapiens) (P04150 whole entry, looked up): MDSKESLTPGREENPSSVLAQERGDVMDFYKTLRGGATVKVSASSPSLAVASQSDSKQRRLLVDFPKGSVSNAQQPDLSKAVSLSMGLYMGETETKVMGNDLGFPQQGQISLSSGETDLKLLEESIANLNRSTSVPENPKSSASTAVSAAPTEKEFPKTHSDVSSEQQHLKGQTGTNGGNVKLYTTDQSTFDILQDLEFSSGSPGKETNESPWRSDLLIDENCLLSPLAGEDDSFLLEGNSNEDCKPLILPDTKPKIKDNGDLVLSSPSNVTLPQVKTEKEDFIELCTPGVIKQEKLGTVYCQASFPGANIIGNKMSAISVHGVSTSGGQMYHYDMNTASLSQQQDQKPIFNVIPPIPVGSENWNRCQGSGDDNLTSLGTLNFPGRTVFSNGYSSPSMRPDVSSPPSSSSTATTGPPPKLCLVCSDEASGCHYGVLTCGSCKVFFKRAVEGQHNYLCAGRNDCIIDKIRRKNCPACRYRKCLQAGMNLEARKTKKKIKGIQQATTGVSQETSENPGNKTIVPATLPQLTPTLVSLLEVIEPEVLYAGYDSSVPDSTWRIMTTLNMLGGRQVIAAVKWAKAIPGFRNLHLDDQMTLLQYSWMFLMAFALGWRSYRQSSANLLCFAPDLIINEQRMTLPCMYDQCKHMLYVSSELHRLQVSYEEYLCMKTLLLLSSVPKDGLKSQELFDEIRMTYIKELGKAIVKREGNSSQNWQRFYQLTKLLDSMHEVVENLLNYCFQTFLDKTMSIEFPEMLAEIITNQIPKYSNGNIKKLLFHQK
Tox21 Assay Protocol Summary: The GR-bla HeLa cells were dispensed at 1500 cells/5 ul/well in 1536-well black wall/clear bottom plates using a Multidrop Combi (ThermoFisher Scientific, Waltham, MA) dispenser. After the assay plates were incubated at a 37 C/5% CO2 incubator for 4 hours, 23 nL of compounds dissolved in DMSO, positive controls or DMSO only was transferred to the assay plate by a pintool station (Kalypsys, San Diego, CA), followed by addition of 1 uL of dexamethasone (5 nM, final concentration in the well). The plates were incubated at 37 C for 18 hours. After 1 uL of LiveBLAzerTM B/G FRET substrate was added using a Flying Reagent Dispenser (Aurora Discovery, San Diego, CA), the plates were incubated at room temperature for 2 hours, and fluorescence intensity was measured by an Envision plate reader (PerkinElmer, Shelton, CT).
`CC(O)CN(CCN(CC(C)O)CC(C)O)CC(C)O` (stereo not given): the outcome was inactive.
Take `CCCNC(=O)NS(=O)(=O)c1ccc(Cl)cc1`: the outcome was inactive.
The same measure for `O=C(O)c1cc(N=Nc2ccc(S(=O)(=O)Nc3ccccn3)cc2)ccc1O`: “inactive”; for `CCCCCCCCCCCCCCCC(=O)O`: “inactive”.
The result for `O=C(c1ccccc1)C(O)c1ccccc1` (stereo not given) reads “inactive”.
The same measure for `O=C(O)CS`: “inactive”.
As for `CCCC(CCC)C(=O)O`, the result was inactive.
Take `CCCN(CCC)S(=O)(=O)c1ccc(C(=O)O)cc1`: the outcome was inactive.
The result for `O=S(=O)(O)c1ccc2cc(O)ccc2c1` reads “inactive”; that for `O=C(O)c1cccc([N+](=O)[O-])c1`, “inactive”; that for `CC(=O)Nc1nnc(S(N)(=O)=O)s1`, “inactive”.
`CC1(C)[C@@H]2CC[C@@]1(C)C(=O)C2`: the result was inactive.
The same measure for `CC(=O)OCC(COC(C)=O)OC(C)=O`: “inactive”.
The result for `O=C(O)C(=O)O` reads “inactive”.
The same measure for `COC(=O)[C@H](Cc1ccccc1)NC(=O)[C@@H](N)CC(=O)O` (H-Asp-Phe-OMe): “inactive”; for `OC(Cn1cncn1)(Cn1cncn1)c1ccc(F)cc1F`: “inactive”.
Regarding `NC(=O)NC1NC(=O)NC1=O` (stereo not given), the outcome was inactive.
Regarding `CCCCOC(=O)CC(CC(=O)OCCCC)(OC(C)=O)C(=O)OCCCC`, the result was inactive.
With `Nc1ccc(O)c(C(=O)O)c1`, the result was inactive.
The same measure for `NNC(=O)c1ccncc1`: “inactive”; for `NC(N)=NC(=O)c1nc(Cl)c(N)nc1N`: “inactive”.
The same measure for `CCC1(c2ccccc2)C(=O)NCNC1=O`: “inactive”; for `Nc1ccc(C(=O)O)cc1`: “inactive”; for `CC(=O)NS(=O)(=O)c1ccc(N)cc1`: “inactive”.
Take `CC(O)CO` (stereo not given): the outcome was inactive.
The same measure for `c1ccc2[nH]ccc2c1`: “inactive”; for `NC(=O)c1ccccc1O`: “inactive”; for `O=C(O)CCCCC(=O)O`: “inactive”.
The same measure for `CCCCC1C(=O)N(c2ccccc2)N(c2ccccc2)C1=O`: “inactive”; for `COc1ccc2[nH]cc(CCNC(C)=O)c2c1`: “inactive”.
The result for `O=c1cc[nH]c(=S)[nH]1` reads “inactive”.
Take `NC(=O)c1cnccn1`: the outcome was inactive.
The same measure for `Cc1cn([C@H]2C[C@H](N=[N+]=[N-])[C@@H](CO)O2)c(=O)[nH]c1=O`: “inactive”.
As for `COc1c2occc2cc2ccc(=O)oc12`, the outcome was inactive.
The same measure for `O=C1CN(/N=C/c2ccc([N+](=O)[O-])o2)C(=O)N1`: “inactive”; for `Cc1ccc(O)cc1`: “inactive”; for `O=C(c1ccccc1)c1ccccc1`: “inactive”.
The result for `Cc1ccc(S(=O)(=O)NC(=O)NN2CCCCCC2)cc1` reads “inactive”.
The same measure for `Nc1ccc(S(=O)(=O)Nc2nccs2)cc1`: “inactive”; for `CCCCC(CC)COC(=O)/C=C/c1ccc(OC)cc1` (stereo not given): “inactive”.
